Data as given in PubChem BioAssay AID2685 (National Center for Advancing Translational Sciences (NCATS), 2010).
Hit rate of the full screen: of about 320,000 compounds, about 2,100 (0.66%) were called active. Roughly 53% stayed inconclusive and do not appear here. Calls follow the shape of the dose curve; as a rule, active = well fitted inhibition curve with a large enough effect in the signal ratio, with a control signal flat (not every such curve was filed as active); inconclusive = small, poorly fitted or top-dose-only effect, or effect the other way, or a change in a side signal; inactive = flat fitted curve, though single readings scatter; the % refers to the signal ratio. The list comes from a sample in which actives are over-represented; it also holds similar structures and randomly drawn compounds.

Assay: qHTS Assay for Lipid Storage Modulators in Drosophila S3 Cells;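 as to cell number change: cells counted by Cell Tracker Red CMTPX staining in the red channel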; as to lipid storage change, negative = inhibition: % is scaled to controls: 0 for no effect and ±100 for the full control effect
Conditions: BODIPY lipid droplet fluorescence, 18-24 h, cells fed with added oleic acid; cell number change: measured here: cell count max response; series mostly up to 46.1 µM
Method in brief: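 Drosophila S3 cells loaded with oleic acid (400 uM, as added) and compounds at several concentrations; lipid droplets imaged by 488-nm laser-scanning cytometry, 500–530 nm intensity and object ratio to cell channel. Percent activity normalized to 20 uM Triacsin C.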
Potency is read from the fitted curve at half-maximal effect.

| Structure (SMILES) | Potency | cell number change [%] | lipid storage change, negative = inhibition |
| --- | --- | --- | --- |
| Cc1ccc2nc(SCC(=O)N3CCOCC3)[nH]c2c1 | inactive | -6.28 |  |
| CN(Cc1ccccc1)C(=O)COC(=O)c1ccccc1Nc1ccccc1 | inactive | -9.93 |  |
| O=C(Nc1ccc(Br)cc1)C1CCCN(C2=NS(=O)(=O)c3ccccc32)C1 (stereo unspecified) | inactive | 0.774 |  |
| CN(C)c1ccc(-c2ccc3c(=O)c4ccccc4n(C)c3c2)cn1 | 23.1 µM (active) | -7.49 |  |
| COc1ccc(/C=N/NC(=O)c2ccncc2)cc1CSc1nc2ccccc2s1 | inactive | 1.7 |  |
| CCN(CC)CCNC(=O)c1ccc(NC(=O)c2ccc(F)cc2F)cc1 | inactive | 0.662 |  |
| O=C(C1=C(O)C(=O)N(CC2CCCO2)C1c1ccc(Cl)cc1)c1ccco1 (stereo unspecified) | inactive | 18.3 |  |
| COc1ccc(C(=O)NC2CCCCCC2)cc1S(=O)(=O)Nc1ccc(Br)cc1 | inactive | -11.3 |  |
| CC1=C(C)CC(C(=O)NCCc2ccccc2)C(C(=O)O)C1 (stereo unspecified) | 6.51 µM (active) |  |  |
| Cc1ccc(/C=C/S(=O)(=O)NCC(=O)OCC(=O)N2CC(=O)Nc3ccccc32)cc1 | inactive | 5.37 |  |
| O=C(COC(=O)CC12CC3CC(CC(Br)(C3)C1)C2)NC(=O)NCc1ccco1 | inactive | -9.1 |  |
| CSc1nsc(SCC(=O)N2CCc3ccccc32)n1 | inactive | -10.2 |  |
| CC(C)c1ccc(/C=C2\SC(=S)N(CCC(=O)N3CCCCC3CCO)C2=O)cc1 (stereo unspecified) | inactive | -22.4 |  |
| CCC(NC(=O)Nc1nnc(C(F)(F)F)s1)(C(F)(F)F)C(F)(F)F | 16.4 µM (active) | -12.6 |  |
| COc1ccc(N2CCN(Cc3nc(N)nc(Nc4ccccc4OC)n3)CC2)cc1 | inactive | -16.4 |  |
| O=C(NNC(=O)c1cccc(S(=O)(=O)N2CCN(c3ccccc3)CC2)c1)c1ccc(Cl)cc1 | inactive | -1.16 |  |
| COC(=O)COc1ccc(S(=O)(=O)Nc2ccc(NC(C)=O)cc2)cc1 | 3.66 µM (active) | -0.0647 |  |
| CCCCSc1nc(O)c(C2OC(=O)c3c2ccc(OC)c3OC)c(=O)n1-c1ccccc1 (stereo unspecified) | inactive | 0.549 |  |
| CC(=O)NCCc1ccc(S(=O)(=O)N2CCOCC2)cc1 | 18.4 µM (active) | -15.6 |  |
| O=C(c1cnccn1)N1CCN(c2ccccc2F)CC1 | inactive | -10.1 |  |
| CCCC(=O)Nc1ccc(Cl)c(NC(=O)c2ccc([N+](=O)[O-])cc2Cl)c1 | inactive | 3.62 |  |
| CC(=O)c1c(C)nn(C(C)CC(=O)O)c1C (stereo unspecified) | inactive | -4.59 |  |
| COc1ccc(CCNC(=O)C2CC(c3ccccc3[N+](=O)[O-])=NO2)cc1 (stereo unspecified) | inactive | 17.6 |  |
| CCCNC(=O)c1oc2ccc3c(c2c1C)C(O)CC(C)(C)O3 (stereo unspecified) | inactive | 11.7 |  |
| COc1ccc(NS(=O)(=O)c2ccc(C(=O)OC(C)C(=O)N3CCOCC3)cc2)cc1 (stereo unspecified) | inactive | -5.78 |  |
| C=CCn1c(COc2cc(C)ccc2C(C)C)nnc1SCC(=O)c1c(N)n(C)c(=O)n(C)c1=O | inactive | 25.2 |  |
| CCOC(=O)C1=C(COC(=O)Cc2ccc(Cl)cc2)NC(=O)NC1C (stereo unspecified) | inactive | 5.22 |  |
| O=C(Cn1cccc1C(=O)c1ccccc1)NCCc1ccccc1 | inactive |  |  |

| Structure (SMILES) | Potency | cell number change [%] | lipid storage change, negative = inhibition |
| --- | --- | --- | --- |
| COc1cccc(-c2cccc(NC(=O)C3CCN(Cc4ccc(CO)o4)CC3)c2)c1 | inactive | -8.92 |  |
| COc1cccc(C2NC(=O)NC(C)=C2C(=O)Nc2cc(OC)ccc2OC)c1 (stereo unspecified) | inactive | 10.2 |  |
| CCOc1ccc(-c2cc(CCCC(=O)NCc3ccco3)no2)cc1 | inactive | 7.38 |  |
| CCOC(=O)C(C)(C)N(Cc1cccc(C)c1)S(=O)(=O)c1ccc(Cl)c([N+](=O)[O-])c1 | 16.4 µM (active) | -21.7 |  |
| Cc1cc(C)c(C)c(S(=O)(=O)N2CCC(C(=O)N3CCCC3)CC2)c1C | inactive | 0.752 |  |
| CCOC(=O)C1CCN(C(=O)c2cc(COc3ccc(OC)c4ccccc34)on2)CC1 | inactive | 0.306 |  |
| COCc1ccc(C(=O)Nc2ccccc2C(=O)NCc2cccnc2)cc1 | inactive | 10.3 |  |
| CCC1CN(C(=O)N2CCC(C(=O)NCCc3ccccc3)CC2)c2ccccc2O1 (stereo unspecified) | inactive | -2.95 |  |
| COc1cccc(CNC(=O)COc2cccc3c2OC(C)(C)C3)c1 | inactive |  |  |
| O=C1NCCN1C(=O)C12CC3CC(CC(C3)C1)C2 | inactive | -1.76 |  |
| Cc1c(C(=O)N2CCCC2)sc(NC(=O)c2ccco2)c1C#N | inactive | -19.3 |  |
| c1ccc(CNc2nc(NCc3ccccc3)c3ccccc3n2)cc1 | 16.4 µM (active) | -9.51 |  |
| CCOc1ccccc1NCc1cc(=O)oc2cc(C)c(O)cc12 | 3.66 µM (active) | -1.8 |  |
| COc1ccc(-c2ccc3c(c2)S(=O)(=O)c2cccc(C(=O)O)c2C3=O)cc1OC | inactive | 0.722 |  |
| O=C(CSc1nnnn1-c1ccccc1)N1N=CCC1c1ccccc1 (stereo unspecified) | inactive | -5.17 |  |
| CCOC(=O)COc1ccc(Br)cc1/C=C1\SC(N)=NC1=O | 5.8 µM (active) | -21.5 |  |
| CCOC(=O)N1CCN(C2=C(NS(=O)(=O)c3ccc(C)cc3)C(=O)c3ccccc3C2=O)CC1 | inactive | -13.9 |  |
| COc1ccc(CCN(Cc2cc3ccc(C)cc3[nH]c2=O)C(C)=O)cc1OC | inactive |  |  |
| CCN1CCc2c(sc(NC(=O)c3ccc4ccccc4c3)c2C(N)=O)C1 |  | -8.56 | -25.3% [at 0.369 µM] (inactive) |
| COc1ccc(S(=O)(=O)Nc2ccc(NC(C)=O)cc2)cc1 | inactive | 29.3 |  |
| CCOC(=O)CNc1c(-c2ccc(O)cc2)nc2ccccn12 | inactive | 4.87 |  |
| Cc1cc(/C=C2\SC(=S)N(Cc3ccco3)C2=O)c(C)n1-c1ccccc1 | inactive | -3.86 |  |
| COc1ccc(N2CCN(C(=O)c3ccc(CNS(=O)(=O)c4cc(C)ccc4C)cc3)CC2)cc1 | 7.31 µM (active) | -25.1 |  |
| Cc1ccccc1CCNC(=O)C1CCCN(c2cnccn2)C1 (stereo unspecified) | inactive | -4.78 |  |
| Cc1cccc(N(C)S(=O)(=O)c2ccc3[nH]c(=O)c(=O)[nH]c3c2)c1 | inactive | -11.4 |  |
| CN(C)C(=O)Cn1cc(S(=O)(=O)Cc2ccccc2)c2ccccc21 | 0.651 µM (active) | -2.09 |  |
| CCOC(=O)C1CCN(c2nc(-c3ccc(C)cc3)nc3ccccc23)CC1 | inactive | -12.1 |  |
